Results on 103 compounds are retold here after ChEMBL document CHEMBL3988442, “University of Dundee, Small-Polar-MMV Screening Library” (2021).

In all, about 38,000 compounds went through this assay and about 1,200 (3.2%) showed an effect of 50% or more. The median lay at about -58%. What follows is part of a selection rich in strong results, with near analogues and random picks from the rest.

The assay concerns Plasmodium falciparum. Kind of assay: Calibr Malaria Delayed Death Assay SOP. The assay is classed as functional, organism-based. Also on record: scale not given: in the data most compounds retested in dose-response had high values. The following applies: concentration 4.99e-06 (unit not given; other assays of the set use mol/L).
Take `COc1ccc(Oc2cccc(C#N)n2)cc1CN1CCCC1`: the “Percent Effect” value is -26.21%.
Regarding `CC(C)CCOc1ccc(C(C)NC(=O)CSCC(N)=O)cc1` (stereo not drawn), the “Percent Effect” value is -21.89%.
Consider `CC1CCCN(C(=O)CNC(=O)c2ccoc2)C1` (stereo not drawn), for which the “Percent Effect” value stood at -96.13%.
`O=C(Cc1noc(C(=O)NCC2CC2)n1)Nc1cccc(C(F)(F)F)c1`: the “Percent Effect” value was 7.243%.
Then `Cc1noc([C@@H]2CC[C@@H]3[C@@H](CCN3S(=O)(=O)c3ccccc3)O2)n1`, with -19.99%; and `Cc1ccc(CN2CC[C@@H]3[C@@H](CO[C@H]3CN3CCN(C)CC3)C2)cc1.O=C(O)C(F)(F)F.O=C(O)C(F)(F)F.O=C(O)C(F)(F)F`, with -1.718%.
Then `Cc1ccc(CCNC(=O)Cn2nc(C)n(Cc3ccccc3)c2=O)s1`, with -1.162%; and `Cc1nn(C)c2nc(N3CCNC(=O)C3Cc3ccccc3)sc12` (stereo not drawn), with -89.32%; and `CC(C)C(C)N(C(=O)Cn1nc2n(c1=O)CCCCC2)C1CC1` (stereo not drawn), with -123.2%.
Consider `O=C1N(Cc2cccc(F)c2F)CCCC1(O)CNCc1ccccn1` (stereo not drawn), for which the “Percent Effect” value stood at 0.3162%.
`CNc1oc(-c2ccc(S(=O)(=O)N(C)C)o2)nc1C#N`: the “Percent Effect” value was found to be -61.71%.
Then `CCc1nc(CN2CCCN(C(=O)CCCOC)CC2)cs1`, with -51.29%; and `O=C(C(CNCc1cccc(O)c1)c1ccccc1)N1CCOCC1` (stereo not drawn), with -54.71%; and `Cc1ccc(N2C[C@H]3CCC[C@@H](CN(C)C)[C@H]3C2)nn1.O=C(O)C(F)(F)F`, with -59.72%.
Consider `CC(C)(C)c1cnc(CN(Cc2cccnc2)CC2CCCO2)o1` (stereo not drawn), for which the “Percent Effect” value is 21.12%.
Then `CCc1nc2c(c(C)c(C)n2Cc2cccnc2)c(N)c1C`, with 18.39%; and `CCC(=O)NCC(=O)NCC1(c2c(F)cccc2F)CCCC1`, with 72.49%; and `CCCNCc1ccc(-c2cc(N)nc3[nH]ccc23)cc1`, with 71.86%.
Turning to `CN(CCOCC1CC1)C(=O)Nc1ccc([S+](C)[O-])cc1` (stereo not drawn), the “Percent Effect” value is given as -126.1%.
For the compound `Cc1ccccc1CS(=O)(=O)NCCCN1CCCC1`, the “Percent Effect” value was found to be 22.31%.
Then `Cc1c(-c2cc(C(F)(F)F)nc(N3CCC(N)CC3)n2)cnn1C`, with 19.65%; and `COc1ccc2[nH]cc(-c3ccnc(N4CCC(C)CC4)n3)c2c1`, with -185.2%.
Regarding `COc1cc(CN2CCCC23CCN(c2ccccn2)CC3)ccc1F`, the “Percent Effect” value is listed as 1.862%.
With `Cc1c(C)n(CC(O)CN2CCCCCC2)c2c(Cl)cccc12` (stereo not drawn), the “Percent Effect” value is on record as 50.38%.
With `CCc1[nH]c2c(CNc3cncc(C(=O)OC)n3)cc(C)cc2c1C` the figure was -28.2%; with `C=C(C)CN1CCC(NC(=O)Nc2ccc(F)c(C(N)=O)c2)CC1`, -90.89%.
With `CO[C@H]1CCN(c2nnc(C)s2)C[C@@H]1Cc1ccccc1.O=C(O)C(F)(F)F` the figure was -43.17%; with `CC(C)CC(=O)N1CC[C@H]2N(C)CC[C@@]2(C(=O)Nc2cccnc2)CC1.O=C(O)C(F)(F)F.O=C(O)C(F)(F)F`, 15.37%; with `COc1ccc(C(C)CCNC2CCN(c3ccccn3)CC2)cc1` (stereo not drawn), 67.25%.
Then `Cc1cc(C)nc(N2CCCC(c3nccn3CCCN(C)C)C2)c1` (stereo not drawn), with 50.47%; and `c1cc(-c2cn[nH]c2)ccc1CN1CCCCC1`, with -42.56%.
Turning to `CCOc1cccc(CNc2ccccc2C(=O)OC)c1O`, the “Percent Effect” value is given as -51.83%.
`O=C(C[S+]([O-])Cc1cccc(Cl)c1)NC1CCCC1` (stereo not drawn): the “Percent Effect” value is -107.7%.
Then `CS(=O)(=O)NC[C@]12COC[C@H]1CN(CC1CCC1)C2.O=C(O)C(F)(F)F`, with -46.78%; and `Cn1cccc1C(=O)N1C[C@@H](OCc2ccncc2)[C@@H]2OCCC[C@@H]21.O=C(O)C(F)(F)F`, with -99.03%; and `Cc1cnccc1CN1CC[C@@](C)(O)[C@H](Oc2cccc(F)c2)C1`, with 38.73%.
With `N#CC1COCCN1C(=O)c1ccc2cc[nH]c2c1` (stereo not drawn) the figure was -76.07%; with `NC(=O)CCC1CCCN(c2ccc3ccc(F)cc3n2)C1` (stereo not drawn), -163.3%.
On to `c1ccc(-c2nc(CNC3CCc4ncnn4C3)no2)cc1` (stereo not drawn), for which the “Percent Effect” value is reported as -138.7%.
For `Cc1ccccc1C(NC(=O)NCC1(CO)CC1)C1CC1` (stereo not drawn), the “Percent Effect” value is listed as -98.91%.
Then `c1cnc2ccc(C[C@@H]3CC[C@H](CN4CCCOCC4)O3)cc2c1`, with 56.67%; and `Cc1ccoc1C(=O)N1CC[C@H]2[C@H](C[C@@H](CN3CCCC3)N2C)C1.O=C(O)C(F)(F)F.O=C(O)C(F)(F)F`, with -53.97%; and `Clc1ccccc1C1(c2ccnc(C3CCCC3)n2)CCNCC1`, with 82.68%.
Then `CN(C)c1nc(N2CCCC2)nc2c1CCN(Cc1nccn1C)CC2.O=C(O)C(F)(F)F`, with 3.003%; and `CC(=O)N1CCC(c2nc3ccc(-c4ccnn4C)cn3n2)CC1.O=C(O)C(F)(F)F`, with -57.67%; and `COCCCNC(=O)N1CCC(CNC(=O)c2cnn(C)c2)CC1`, with -42.86%.
With `O=C(O)C(F)(F)F.O=C(c1c[nH]cn1)N1CCC(F)(F)C2(CCN(c3ncccn3)C2)C1` (stereo not drawn) the figure was -29.78%; with `Cc1ccc(CN(CCN(C)C)Cc2nc3ccccc3[nH]2)s1`, 60.93%.
`Cc1sc2nc(C(F)(F)F)nc(N3CCN(C)CC3)c2c1C`: the “Percent Effect” value worked out at 10.88%.
Then `CN(C[C@H]1CN2CC[C@H]1C[C@@H]2CNC(=O)c1ccco1)c1ccccc1`, with 70.91%; and `O=C(O)C(F)(F)F.O=C(O)C(F)(F)F.O=C(c1ccco1)N1C[C@H]2CCCN(Cc3ccncc3)[C@H]2C1`, with -22.95%.
Take `CN(C)C(=O)CCc1cncc(C2CCCN2Cc2ccccn2)n1` (stereo not drawn): the “Percent Effect” value is -28.93%.
Regarding `Cc1c(Cl)cccc1S(=O)(=O)NCC(O)c1cccn1C` (stereo not drawn), the “Percent Effect” value is recorded as -3.502%.
Then `COc1ccc2c(=O)ccn(CC(=O)O)c2c1`, with -41.24%; and `Nc1nc2c(c(N3CCC(CN4CCCC4=O)CC3)n1)CCNCC2`, with -195.3%.
Then `CCCNCc1ncc(C)c(OC)c1C`, with -91.87%; and `COC(=O)CCNC(=O)c1cc(-c2ccc(OC)cc2)nn1C`, with -127.7%; and `Cl.c1cc(OCc2ccc3c(c2)OCO3)ccc1CNC1CC1`, with -194.6%.
Then `Cl.Clc1ccc(-c2ccc(C3CNCCO3)nc2)cc1` (stereo not drawn), with 85.23%; and `CS(=O)(=O)NCc1nnc2n1CCN(Cc1cccnc1)C2`, with -124.8%; and `O=C(COc1ccccc1Br)N1CCOc2ccncc21`, with -65.13%.
Regarding `CN(Cc1ccccc1C(F)(F)F)C(C(N)=O)c1ccccc1` (stereo not drawn), the “Percent Effect” value was found to be -32.88%.
On to `Cc1cccc(C2(C(=O)NCC3CN(C)CCO3)CC2)c1` (stereo not drawn), for which the “Percent Effect” value was -0.8202%.
Turning to `CO[C@@H]1CCN(Cc2ccoc2)C[C@@H]1Cc1ccccc1.O=C(O)C(F)(F)F`, the “Percent Effect” value worked out at 88.6%.
Then `CN(C)C[C@@H]1CN(Cc2ccccc2C#N)C[C@@H]1CO`, with -49.24%; and `CCc1ccc(CNC(=O)Cn2ccc3sccc3c2=O)cc1`, with -94.67%; and `COCCN(C(=O)c1c[nH]c2ncccc12)C1CCCC1`, with -27.67%.
For `COc1c(C)cnc(CN(C)C2CCOC3(CCOCC3)C2)c1C` (stereo not drawn), the “Percent Effect” value is listed as -5.784%.
Then `CN(C)S(=O)(=O)N1CCOCC1CC(=O)NCCOc1ccccc1` (stereo not drawn), with -2.235%; and `COc1c(C)cnc(CN(C)C(=O)c2ccccc2O)c1C`, with -65.02%; and `CS(=O)(=O)CCN1CCC(Nc2c(Cl)cccc2C#N)CC1`, with -32.59%.
With `COc1ccc(OC)c(C(C)NS(=O)(=O)c2cn(C)nc2C)c1` (stereo not drawn) the figure was -72.91%.
With `Cc1nc(CN2CCCC23CCN(c2nc4ccccc4s2)CC3)co1` the figure was 8.403%; with `CSc1ncnc(NCc2ccccc2F)c1C#N`, -23.93%.
With `CCc1ccccc1OCC(=O)N1CCOCC1c1ncon1` (stereo not drawn), the “Percent Effect” value is -47.11%.
Then `CC(C)NC1CC2(CCNCC2)c2cc(F)ccc21.Cl.Cl` (stereo not drawn), with 6.754%; and `O=C(C1CC1)N1CCC(C(=O)N2CCC(c3ccc(F)cc3)C2)CC1` (stereo not drawn), with -98.79%.
Then `CCn1ncnc1CN1CCC(CNC(=O)c2cccc(C)c2)C1` (stereo not drawn), with -152.4%.
Regarding `CO[C@@H]1CCN(Cc2cccs2)[C@@H]2CN(Cc3ccncc3)C[C@@H]21.O=C(O)C(F)(F)F.O=C(O)C(F)(F)F.O=C(O)C(F)(F)F`, the “Percent Effect” value came out at 52.08%.
With `N#Cc1ccc(NCC(O)c2ccco2)c(C(F)(F)F)c1` (stereo not drawn) the figure was -33.98%; with `CCc1ccc(-c2cc(C(F)(F)F)nc(N3CCC(N)CC3)n2)cc1`, 81.95%.
For the compound `CCn1ccc(NS(=O)(=O)c2cccc(COC)c2)n1`, the “Percent Effect” value is listed as -78.42%.
Then `COc1ccccc1N1CCC(N2CCOCC(CO)C2)CC1` (stereo not drawn), with 27.34%; and `CCN(CC)C(=O)c1c(Cl)cnn1CC`, with -101.8%; and `CN(Cc1cc2cc(F)ccc2[nH]1)c1cc(C2CCCNC2)ncn1` (stereo not drawn), with 83.71%.
With `Cc1cccc(OC2CCN(Cc3ncc[nH]3)CC2)c1` the figure was 7.466%; with `COc1cccc(CN2CCCCCC2c2cccc(C)c2)c1O` (stereo not drawn), 56.55%; with `CC(=O)c1cccc(OCc2cc(C(=O)N3CCCCO3)n[nH]2)c1`, -55.13%.
As for `CS(=O)(=O)Cc1ccccc1NCc1cc(Cl)ccc1Cl`, the “Percent Effect” value is recorded as -167.2%.
With `CCN1CCCN(S(=O)(=O)c2cnc3onc(C)c3c2)CC1` the figure was -44.36%.
Then `COc1c(C)cnc(CN2CCC(C(=O)N(C)C)CC2)c1C`, with -25.53%; and `CN(C)CCCNCC1CCOC(C)(C)C1` (stereo not drawn), with 16.23%.
In the case of `COc1cccc(CN(C)Cc2cc(C#N)ccc2F)c1OC`, the “Percent Effect” value is -37.67%.
Regarding `O=C1NCCCC[C@@H]1NC(=O)C1(N2CCCCC2)Cc2ccccc2C1`, the “Percent Effect” value is reported as -107.8%.
With `CCCS(=O)(=O)NCCc1ncc(CC)s1` the figure was -128.9%; with `O=C(c1ccc(F)c(F)c1)N1CCC[C@]2(C[C@@H](OCC3CC3)CO2)C1`, -0.7044%; with `COc1ncc(-c2cc(NC3CCCC3)nc3[nH]ccc23)c(OC)n1`, 74.29%.
With `O=C(Nc1cccnc1)NC1CCN(c2ccccc2OC(F)F)C1` (stereo not drawn) the figure was 16.84%; with `Nc1cc(-c2cc(O)cc(C(=O)O)c2)c2cc[nH]c2n1`, -8.693%; with `COc1ccc(F)c(CN2CCCC(O)(CNCc3ncc[nH]3)C2=O)c1` (stereo not drawn), -101.4%.
In the case of `CN1CC2(CCN(C(=O)C3CCC3)CC2)COc2ccccc2S1(=O)=O`, the “Percent Effect” value is listed as -31.54%.
Then `Oc1cccc(C2CN(c3nnc(C4CC4)s3)CCO2)c1` (stereo not drawn), with -92.75%; and `O=C(c1ccnc(CC2COc3ccccc3C2)c1)N1CCCC1` (stereo not drawn), with -41.96%.
